Assay [1] in a line: HepG2 liver cancer cell viability effects, profiling panel, resazurin fluorescence, 24 h, PK04 Diversity Set (AID 1172). Note: test concentration not given here. The note with it: higher = more signal.
The nature of assay [2]: basal S. cerevisiae growth modulation, no modifier, primary screen, OD600, strain BY4716, 24 h, basal condition (AID 1173). The note with it: OD600, 24 h, higher = more signal, called active from +8 up or from −8 down.
Assay [3] is described as follows: MM1S myeloma cell viability, profiling panel, resazurin fluorescence, basal, 24 h, PK04 Diversity Set (AID 1174).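 Note: MM1S multiple myeloma cell line; test concentration not given here.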 The note with it: higher = more signal, called active from +8 up or from −8 down. In general terms: Alamar Blue is a resazurin reagent that responds to reducing activity.
For assay [4], the target named is Dihydroorotate dehydrogenase (quinone), mitochondrial (Plasmodium falciparum (isolate 3D7)) (UniProt Q08210). Description: PfDHODH enzyme inhibitors, primary screen, biochemical, C-terminal His tag, absorbance 600 nm (AID 1175).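 Note: recombinant parasite enzyme with a five histidine tag at its C terminus; test concentration not given here.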 The note with it: DCIP absorbance 600 nm, higher = more signal, called active from +8 up or from −8 down.
Dihydroorotate dehydrogenase (quinone), mitochondrial (Plasmodium falciparum (isolate 3D7)), sequence (Q08210 whole entry, looked up): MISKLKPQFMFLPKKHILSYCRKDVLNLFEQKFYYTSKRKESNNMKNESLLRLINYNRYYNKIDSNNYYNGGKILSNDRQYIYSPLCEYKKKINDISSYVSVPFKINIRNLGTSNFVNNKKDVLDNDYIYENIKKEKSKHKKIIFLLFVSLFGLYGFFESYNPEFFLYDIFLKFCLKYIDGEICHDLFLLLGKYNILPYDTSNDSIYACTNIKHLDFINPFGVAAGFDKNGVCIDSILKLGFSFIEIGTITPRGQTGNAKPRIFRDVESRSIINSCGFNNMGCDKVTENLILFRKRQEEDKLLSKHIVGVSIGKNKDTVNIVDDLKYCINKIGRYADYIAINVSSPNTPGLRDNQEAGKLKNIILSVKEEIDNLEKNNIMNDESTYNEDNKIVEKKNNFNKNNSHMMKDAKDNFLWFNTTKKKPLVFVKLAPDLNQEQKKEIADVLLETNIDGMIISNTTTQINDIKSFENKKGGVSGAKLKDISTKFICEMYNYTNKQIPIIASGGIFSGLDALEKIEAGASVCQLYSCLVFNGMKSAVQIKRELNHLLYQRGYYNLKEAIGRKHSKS
Assay [5] can be described thus: P. aeruginosa biofilm formation inhibitors, primary screen, strain PAO1, LB-PBS medium, absorbance 600 nm (AID 1176). Note: test concentration not given here. The note with it: P. aeruginosa PAO1 growth/biofilm, A600, 12 h; higher = more signal.
Assay [6] is described as follows: S. cerevisiae RM11-1a growth modifiers, primary screen, strain RM11-1a, OD600, basal, 24 h (AID 1177).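 Note: cultures grown under basal conditions with no added stressor; test concentration not given here.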 The note with it: OD600, 24 h, higher = more signal, called active from +8 up or from −8 down.
Assay [7] can be described thus: E. coli acrAB mutant growth effects, primary screen, E. coli filamentation inducers, strain DRC39, OD650, 24 h (AID 1178).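 Note: growth measured as culture turbidity by optical density at 650 nm; test concentration not given here.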 The note with it: higher = more signal, called active from +8 up or from −8 down.
A short description of assay [8]: E. coli acrAB mutant growth effects, primary screen, E. coli filamentation inducers, strain DRC39, OD650, 48 h (AID 1179).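 Note: screen aims at cell division blockers that make cells filament.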 The note with it: E. coli DRC39 delta-acrAB growth, higher = more signal, called active from +8 up or from −8 down.
A short description of assay [9]: RPMI8226 myeloma cell viability, profiling panel, resazurin fluorescence, basal, 24 h, PK04 Diversity Set (AID 1180).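 Note: RPMI8826 multiple myeloma cell line at 5000 cells per well; test concentration not given here.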 The note with it: higher = more signal.
In assay [10] the target is E3 ubiquitin-protein ligase XIAP (Homo sapiens) (UniProt P98170). Description: XIAP binders, primary screen, biophysical, small-molecule microarray, fluorescence 635 nm (AID 1181).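 Note: score merges 667 nm emission and signal to noise over triplicate slides.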 The note with it: small-molecule microarray binding, higher = more signal.
E3 ubiquitin-protein ligase XIAP (Homo sapiens), sequence (P98170 whole entry, looked up): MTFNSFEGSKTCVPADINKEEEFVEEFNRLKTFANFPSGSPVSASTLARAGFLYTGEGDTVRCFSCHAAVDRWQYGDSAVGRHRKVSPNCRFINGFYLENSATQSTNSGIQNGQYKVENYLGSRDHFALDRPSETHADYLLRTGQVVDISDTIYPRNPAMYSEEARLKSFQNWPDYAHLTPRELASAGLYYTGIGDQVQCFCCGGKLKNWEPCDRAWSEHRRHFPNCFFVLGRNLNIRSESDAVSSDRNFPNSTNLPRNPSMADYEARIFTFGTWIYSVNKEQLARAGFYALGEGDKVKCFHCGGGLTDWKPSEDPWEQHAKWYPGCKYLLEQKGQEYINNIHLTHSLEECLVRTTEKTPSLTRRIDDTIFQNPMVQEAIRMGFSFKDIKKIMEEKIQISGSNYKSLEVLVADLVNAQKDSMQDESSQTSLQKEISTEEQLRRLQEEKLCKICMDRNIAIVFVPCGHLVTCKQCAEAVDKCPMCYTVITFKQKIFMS

The structures appear in SMILES notation. The source made the active and inactive calls. Unless noted, the rule behind the calls is not given here.

As for `C=C(COC)C(=O)CC[C@@H](OC(=O)c1ccccc1-c1ccccc1C(=O)O)c1ccc(CO)o1`, the z-score in assay [1] was -0.731; in [2], -17.9 (active); in assay [3], -0.0674 (inactive); in assay [5] it was 0.85 (inactive); in assay [6], -21.6 (active); in assay [7], 0.163 (inactive). Also, the z-score was -0.171 (inactive) in [8] and 0.62 in assay [9]. Further, the composite z-score was -6.3 (inactive) in [4] and 0.294 in [10].
`C[C@H]1C2[C@H](Cc3ccccc3)NC(=O)[C@]23C(=O)N[C@H](Cc2ccccc2)C(=O)N[C@H](Cc2ccccc2)C(=O)NC/C=C/CCC/C=C/C3[C@@H]2O[C@]12C` (stereo not given in full): the z-score was -1.6 in assay [1]; -1.6 (inactive) in assay [2]; -0.121 (inactive) in [3]; -0.283 (inactive) in assay [5]; 0.336 (inactive) in assay [6]; 0.276 (inactive) in assay [7]. Also, the z-score in [8] was -0.934 (inactive); in [9], -0.403. The composite z-score in [4] is 0.453 (inactive); in assay [10] it was -0.0807.
Turning to `O=C1C2C=CC(C(O)c3cccc4ccccc34)N(n3cnnc3)C2C(=O)N1Cc1ccccc1` (stereo not given), the z-score was -0.447 in assay [1]; -17.4 (active) in assay [2]; -1.24 (inactive) in [3]; -0.128 (inactive) in assay [5]; -23.2 (active) in assay [6]; -1.24 (inactive) in [7]. The figures for the z-score in assay [8] and in assay [9] were -1.14 (inactive) and -1.07, respectively. Besides, the composite z-score in [4] was -2.08 (inactive); in [10], -0.0421.
On to `CN(C)CCCC[C@@H]1NC(=O)[C@@H]2C[C@H](C(=O)NCCCCCN)[C@H](c3ccc(O)cc3)N2C1=O`, for which the z-score in [1] was -0.24; in assay [2], -0.235 (inactive); in [3], -0.507 (inactive); in assay [5], -0.0491 (inactive); in assay [6], -0.361 (inactive); in assay [7] it was 0.591 (inactive). Also, the values for the z-score in assay [8] and in assay [9] were 1.09 (inactive) and -0.948, respectively. Also, the composite z-score is -1.33 (inactive) in assay [4] and -0.134 in assay [10].
With `COCCCNC(=O)[C@@]1(Sc2ccc(C)cc2)CC(=O)N(Cc2ccccc2)[C@@H]1c1ccc(CO)cc1`, the z-score was 0.802 in assay [1]; 0.0695 (inactive) in assay [2]; 0.495 (inactive) in assay [3]; 0.366 (inactive) in [5]; -0.194 (inactive) in assay [6]; 0.234 (inactive) in assay [7]. Besides, the z-score was 0.127 (inactive) in assay [8] and 1.01 in assay [9]. Also, the composite z-score is -0.0163 (inactive) in [4] and -0.0492 in assay [10].
`CN1C(=O)C2C(C1=O)C1C=C(c3ccc(CO)cc3)C2C(C2CC2)N1Cc1cc2c(cc1Br)OCO2` (stereo not given): the z-score in assay [1] was -0.698; in [2], -2.01 (inactive); in assay [3] it was -1.31 (inactive); in assay [5], 0.0061 (inactive); in [6], -0.889 (inactive); in assay [7] it was 0.101 (inactive). The z-score in [8] was -0.0102 (inactive); in assay [9], -1.47. Besides, the composite z-score in assay [4] is -2.33 (inactive); in [10], 0.111.
`CCCCC(=C=CC[C@H](O)c1ccccc1OCCO)C[C@H](O)c1cc(Cl)cc(Cl)c1O`: the z-score in [1] was -0.268; in assay [2], -4.13 (inactive); in [3], -0.392 (inactive); in [5] it was 0.33 (inactive); in assay [6], 0.31 (inactive); in [7], 0.504 (inactive). Also, the results for the z-score in assay [8] and in assay [9] were 0.32 (inactive) and -0.45, respectively. For the same compound, the values for the composite z-score in [4] and in assay [10] were -1.69 (inactive) and -0.138, respectively.
Take `O=C(NCc1ccccc1)[C@@H]1c2ccccc2C(=O)N(Cc2cc(F)cc(C(F)(F)F)c2)[C@H]1c1ccc(CO)cc1`: the z-score in assay [1] is -0.745; in [2], -0.633 (inactive); in [3] it was -0.569 (inactive); in [5], 0.472 (inactive); in [6], -0.517 (inactive); in assay [7] it was 0.771 (inactive). Moreover, the z-score in assay [8] is 0.675 (inactive); in assay [9], 0.127. The composite z-score was 0.131 (inactive) in assay [4] and -0.0207 in [10].
Regarding `COCCn1c(C(=O)N(C)C)cc2c1C[C@H]1CN(C(=O)c3ccccc3)[C@@](Cc3ccc(F)cc3)(C(=O)OC)[C@@H]21`, the z-score in [1] was -0.473; in [2], 0.717 (inactive); in [3], -0.665 (inactive); in assay [5], 0.535 (inactive); in assay [6] it was 1.02 (inactive); in assay [7], 0.0751 (inactive). For the same compound, the z-score is 0.223 (inactive) in assay [8] and -0.38 in assay [9]. Also, the composite z-score in assay [4] is -0.0005 (inactive); in [10] it was 0.0447.
`C=C(C(=O)CC[C@@H](OC(C)=O)c1ccc(OCCO)cc1)C(C)C`: the z-score is 0.0804 in [1]; -0.99 (inactive) in [2]; -0.522 (inactive) in [3]; 1.48 (inactive) in assay [5]; 0.156 (inactive) in [6]; -0.248 (inactive) in assay [7]. Also, the values for the z-score in [8] and in assay [9] were -0.227 (inactive) and -0.271, respectively. In addition, the values for the composite z-score in [4] and in assay [10] were -1.51 (inactive) and 0.612, respectively.
Turning to `COCCn1c(C(=O)N2CCCC2)cc2c1C[C@H]1CN(C(=O)c3ccccc3)[C@@](Cc3ccc(OC)cc3)(C(=O)OC)[C@@H]21`, the z-score was -0.818 in assay [1]; -0.35 (inactive) in [2]; -0.716 (inactive) in assay [3]; 0.576 (inactive) in [5]; -0.944 (inactive) in [6]; -0.0628 (inactive) in assay [7]. Besides, the z-score in [8] was 0.763 (inactive); in assay [9] it was -0.939. Besides, the composite z-score in [4] was -1.79 (inactive); in assay [10], 0.232.

The record behind these values is PubChem BioAssay.
